# Source: PubChem BioAssay AID1645838 (ICCB-Longwood Screening Facility, Harvard Medical School, 2021)
# Values joined by “and” are separate entries in the source; they are usually repeats but may differ in a detail not shown here. Equal entries are not always repeated. The campaign covered roughly 2,000 compounds. About 100 (5%) were called active. No stated cut-off is given here; in the data, active means z-score above about 2; inactive means the rest. What follows is part of a selection rich in actives, with near analogues and random picks from the rest.
# Test: modulators of mitochondrial supercomplex assembly, cell-based, luminescence, Hoechst nuclei count (AID 1645838);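 further: control cybrid cells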;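 on z-score: higher means more mitochondrial supercomplex formation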
# Details: Cells, luminescence/Hoechst cell count ratio, supercomplex reporter; for z-score: stronger effect = higher value; for cell count: measured here: cell number, Hoechst nuclei count
# [1] = library stock concentration (final well concentration not given) 46 uM
# [2] = library stock concentration (final well concentration not given) 278 uM
# [3] = library stock concentration (final well concentration not given) 1.67 mM
# [4] = library stock concentration (final well concentration not given) 10 mM
# [5] = library stock concentration (final well concentration not given) 80 uM
# [6] = library stock concentration (final well concentration not given) 400 uM
# [7] = library stock concentration (final well concentration not given) 2 mM
smiles,measurement,setting,value
O=C(O)c1ccc(-c2c[nH]c3ncc(-c4ccccc4)cc23)cc1C1CCCC1,z-score,[1],-0.226 (inactive)
same,z-score,[2],-0.179 (inactive)
same,z-score,[3],-0.154 (inactive)
same,z-score,[4],2.58 (active)
same,cell count,[1],6280
same,cell count,[2],6090
same,cell count,[3],5580
same,cell count,[4],1970
CCCS(=O)(=O)Nc1ccc(F)c(C(=O)c2c[nH]c3ncc(-c4ccc(Cl)cc4)cc23)c1F,z-score,[5],-0.652 (inactive) and -0.181 (inactive)
same,z-score,[6],-0.587 (inactive) and -0.185 (inactive)
same,z-score,[7],-0.572 (inactive) and -0.608 (inactive)
same,z-score,[4],0.969 (inactive) and -0.885 (inactive)
same,cell count,[5],4780 and 6010
same,cell count,[6],4780 and 5900
same,cell count,[7],4410 and 5850
same,cell count,[4],2140 and 5020
Cn1cc(C=C2C(=O)Nc3cccnc32)c2ccccc21,z-score,[5],-0.136 (inactive)
same,z-score,[6],-0.0135 (inactive)
same,z-score,[7],-0.221 (inactive)
same,z-score,[4],-0.519 (inactive)
same,cell count,[5],5300
same,cell count,[6],5320
same,cell count,[7],5410
same,cell count,[4],4520
Cn1c(SCC(=O)N2CCCC2C(=O)Nc2ccccc2-c2ccccc2)nc2ccccc21 (stereo unspecified),z-score,[5],-0.422 (inactive)
same,z-score,[6],-0.389 (inactive)
same,z-score,[7],-0.142 (inactive)
same,z-score,[4],-0.283 (inactive)
same,cell count,[5],5510
same,cell count,[6],5800
same,cell count,[7],5780
same,cell count,[4],5710
CC(C)CCOc1ccc(NC(=S)Nc2ccc(OCCC(C)C)cc2)cc1,z-score,,-0.0536 (inactive)
same,cell count,,5220
Cc1nc2ccc(-n3ncc(C(=O)c4cc5ccccc5[nH]4)c3N)cc2[nH]1,z-score,[5],-0.114 (inactive)
same,z-score,[6],-0.221 (inactive)
same,z-score,[7],-0.0631 (inactive)
same,z-score,[4],5.29 (active)
same,cell count,[5],5810
same,cell count,[6],5920
same,cell count,[7],5510
same,cell count,[4],3410
CCCCC[C@H](O)/C=C/[C@H]1[C@H](O)CC(=O)[C@@H]1C/C=C\CCCC(=O)OCC(O)CO (stereo partly specified),z-score,,0.364 (inactive)
same,cell count,,5190
CCCNC1CCc2nc(N)sc2C1 (stereo unspecified),z-score,[5],-0.399 (inactive)
same,z-score,[6],-0.375 (inactive)
same,z-score,[7],-0.412 (inactive)
same,z-score,[4],-0.168 (inactive)
same,cell count,[5],6960
same,cell count,[6],6720
same,cell count,[7],6830
same,cell count,[4],6380
CCOc1ccc(S(=O)(=O)N(CC(=O)N=Nc2c(O)[nH]c3ccccc23)c2ccccc2)cc1,outcome,library stock 10 mM,inactive; censored for cell count
same,z-score,[5],0.0734 (inactive)
same,z-score,[6],0.0751 (inactive)
same,z-score,[7],0.419 (inactive)
same,cell count,[5],5190
same,cell count,[6],5160
same,cell count,[7],4350
CC/C=C\C/C=C\C/C=C\C/C=C\CCCCC(=O)OCC,z-score,,-0.596 (inactive)
same,cell count,,5380
Nc1nccc2c1ncn2C1C=C(CO)C(O)C1O (stereo unspecified),outcome,library stock 10 mM,inactive; censored for cell count
same,z-score,[1],-0.246 (inactive)
same,z-score,[2],0.747 (inactive)
same,z-score,[3],2.95 (active)
same,cell count,[1],5790
same,cell count,[2],4240
same,cell count,[3],1810
CCCCCCCCCCCC(=O)NC[C@]1(C)CCC[C@]2(C)c3ccc(C(C)C)cc3CC[C@@H]12,z-score,,0.0192 (inactive)
same,cell count,,4880
CCCCCCCCCCCCCCCC(=O)OC[C@@H](O)COP(=O)(O)O,z-score,,0.759 (inactive)
same,cell count,,4710
CC(=O)O[C@@]12C[C@@H](C)[C@@]3(O)[C@@H](C=C(CO)C[C@]4(O)C(=O)C(C)=C[C@@H]34)[C@@H]1C2(C)C,z-score,,2.36 (active)
same,cell count,,5140
CCCCC[C@H](O)/C=C/[C@H]1C=CC(=O)[C@@H]1CCCCCCC(=O)O,z-score,,0.664 (inactive)
same,cell count,,4830
Cc1nc(Nc2n[nH]c3c2CN(C(=O)NC(CN(C)C)c2ccccc2)C3(C)C)c2sccc2n1 (stereo unspecified),outcome,library stock 1.67 mM,inactive; censored for cell count
same,outcome,library stock 10 mM,inactive; censored for cell count
same,z-score,[1],0.353 (inactive)
same,z-score,[2],1.68 (inactive)
same,cell count,[1],4470
same,cell count,[2],2250
Oc1ccc(Nc2nc(-c3ccc(Cl)cc3)cs2)cc1,z-score,,-0.695 (inactive)
same,z-score,[5],0.00338 (inactive)
same,z-score,[6],-0.177 (inactive)
same,z-score,[7],-0.154 (inactive)
same,z-score,[4],1.99 (active)
same,cell count,,4930
same,cell count,[5],5690
same,cell count,[6],5570
same,cell count,[7],5530
same,cell count,[4],2610
Cc1cccc(Nc2nc(-c3ccncc3)cs2)c1,z-score,,-0.555 (inactive)
same,cell count,,5440
COc1cccc(OC)c1-c1ccc(CC(NC(=O)c2c(Cl)cccc2Cl)C(=O)O)cc1 (stereo unspecified),z-score,[1],-0.0712 (inactive)
same,z-score,[2],-0.126 (inactive)
same,z-score,[3],-0.192 (inactive)
same,z-score,[4],-0.205 (inactive)
same,cell count,[1],5760
same,cell count,[2],5740
same,cell count,[3],5820
same,cell count,[4],5840
CCCCCCCCCCCCCCCC(=O)OC[C@@H](O)COP(=O)([O-])OCC[N+](C)(C)C,outcome,,inactive; censored for cell count
COc1cc(Nc2c(C#N)cnc3cc(OCCCN4CCN(C)CC4)c(OC)cc23)c(Cl)cc1Cl,outcome,library stock 10 mM,inactive; censored for cell count
same,z-score,[1],-0.0511 (inactive)
same,z-score,[2],0.0803 (inactive)
same,z-score,[3],2.12 (active)
same,cell count,[1],5680
same,cell count,[2],5890
same,cell count,[3],3280
COc1cc2ncnc(Nc3ccc(F)c(Cl)c3)c2cc1OCCCN1CCOCC1,z-score,[5],0.183 (inactive)
same,z-score,[6],0.0655 (inactive)
same,z-score,[7],0.641 (inactive)
same,z-score,[4],1.23 (inactive)
same,cell count,[5],5740
same,cell count,[6],5370
same,cell count,[7],5790
same,cell count,[4],4940
COc1cc2c(Oc3ccc4[nH]c(C)cc4c3F)ncnc2cc1OCCCN1CCCC1,z-score,[1],-0.259 (inactive)
same,z-score,[2],-0.207 (inactive)
same,z-score,[3],-0.199 (inactive)
same,z-score,[4],0.419 (inactive)
same,cell count,[1],4900
same,cell count,[2],4920
same,cell count,[3],4790
same,cell count,[4],3820
